# The campaign covered roughly 5,500 compounds. About 2,000 (36%) were called active. About 18% were inconclusive and are not listed. This is one part of the list. Unmarked numbers belong to inactive results. No stated cut-off is given here; in the data, active means normalized growth mostly below about 0.91 (no sharp cut-off); inconclusive means no clear call, values can overlap the other calls; inactive means mostly above about 0.92.
# Test: chemical genetic growth profiling, strain panel (AID 1159580);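 further: tested at 20 µM; growth read once vehicle control cultures reached saturation at 30 °C; 1 = growth at the plate median or of vehicle wells; lower values mean less growth of the strain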
# Settings: growth OD
smiles,measurement,setting,value
COc1cc2occ(-c3ccccc3)c(=O)c2c(OC)c1C,normalized growth,"S. cerevisiae deletion strains, locus YJR043C, strain POL32, active compounds read low",0.937
same,normalized growth,"S. cerevisiae deletion strains, locus YJR075W, strain HOC1, active compounds read low",0.908
same,normalized growth,"S. cerevisiae deletion strains, locus YKL009W, strain mrt4, active compounds read low",0.941
same,normalized growth,"S. cerevisiae deletion strains, locus YKL068W, active compounds read low",0.965
same,normalized growth,"S. cerevisiae deletion strains, locus YKL085W, strain MDH1 (second series), active compounds read low",0.952
same,normalized growth,"S. cerevisiae deletion strains, locus YKL085W, strain MDH1, active compounds read low",0.952
same,normalized growth,"S. cerevisiae deletion strains, locus YKL160W, strain elf1, active compounds read low",0.969
same,normalized growth,"S. cerevisiae deletion strains, locus YKL190W, strain CNB1, active compounds read low",0.961
same,normalized growth,"S. cerevisiae deletion strains, locus YKR001C, strain vps1, active compounds read low",0.855 (active)
same,normalized growth,"S. cerevisiae deletion strains, locus YKR026C, strain gcn3, active compounds read low",0.973
same,normalized growth,"S. cerevisiae deletion strains, locus YKR091W, strain srl3, active compounds read low",0.976
same,normalized growth,"S. cerevisiae deletion strains, locus YLL001W, strain dnm1, active compounds read low",0.98
same,normalized growth,"S. cerevisiae deletion strains, locus YLL026W, active compounds read low",0.971
same,normalized growth,"S. cerevisiae deletion strains, locus YLL041C, strain sdh2, active compounds read low",0.976
same,normalized growth,"S. cerevisiae deletion strains, locus YLR027C, strain aat2, active compounds read low",0.979
same,normalized growth,"S. cerevisiae deletion strains, locus YLR039C, strain RIC1, active compounds read low",0.763
same,normalized growth,"S. cerevisiae deletion strains, locus YLR058C, strain SHM2, active compounds read low",0.951
same,normalized growth,"S. cerevisiae deletion strains, locus YLR102C, strain apc9, active compounds read low",0.96
same,normalized growth,"S. cerevisiae deletion strains, locus YLR221C, strain rsa3, active compounds read low",0.979
same,normalized growth,"S. cerevisiae deletion strains, locus YLR258W, strain gsy2, active compounds read low",0.97
same,normalized growth,"S. cerevisiae deletion strains, locus YLR262C, strain YPT6 (second series), active compounds read low",0.766 (active)
same,normalized growth,"S. cerevisiae deletion strains, locus YLR262C, strain YPT6, active compounds read low",0.725
same,normalized growth,"S. cerevisiae deletion strains, locus YLR268W, strain sec22, active compounds read low",0.873 (active)
same,normalized growth,"S. cerevisiae deletion strains, locus YLR320W, strain mms22, active compounds read low",0.902
same,normalized growth,"S. cerevisiae deletion strains, locus YLR330W, strain CHS5, active compounds read low",0.957
same,normalized growth,"S. cerevisiae deletion strains, locus YLR342W, strain FKS1 (second series), active compounds read low",0.714 (active)
same,normalized growth,"S. cerevisiae deletion strains, locus YLR342W, strain FKS1, active compounds read low",0.968
same,normalized growth,"S. cerevisiae deletion strains, locus YLR357W, strain rsc2, active compounds read low",0.97
same,normalized growth,"S. cerevisiae deletion strains, locus YLR370C, strain arc18, active compounds read low",0.962
same,normalized growth,"S. cerevisiae deletion strains, locus YLR371W, strain rom2, active compounds read low",0.923
same,normalized growth,"S. cerevisiae deletion strains, locus YLR384C, strain iki3, active compounds read low",0.976
same,normalized growth,"S. cerevisiae deletion strains, locus YLR418C, strain cdc73, active compounds read low",0.788 (active)
same,normalized growth,"S. cerevisiae deletion strains, locus YML016C, strain PPZ1, active compounds read low",0.956
same,normalized growth,"S. cerevisiae deletion strains, locus YML032C, strain rad52, active compounds read low",0.898 (active)
same,normalized growth,"S. cerevisiae deletion strains, locus YML120C, strain ndi1, active compounds read low",0.951
same,normalized growth,"S. cerevisiae deletion strains, locus YML124C, strain tub3, active compounds read low",0.942
same,normalized growth,"S. cerevisiae deletion strains, locus YMR058W, strain fet3, active compounds read low",0.97
same,normalized growth,"S. cerevisiae deletion strains, locus YMR078C, strain ctf18, active compounds read low",0.927
same,normalized growth,"S. cerevisiae deletion strains, locus YMR125W, strain sto1, active compounds read low",1
same,normalized growth,"S. cerevisiae deletion strains, locus YMR129W, active compounds read low",0.981
same,normalized growth,"S. cerevisiae deletion strains, locus YMR205C, strain PFK2, active compounds read low",0.932
same,normalized growth,"S. cerevisiae deletion strains, locus YMR223W, strain ubp8, active compounds read low",0.885 (active)
same,normalized growth,"S. cerevisiae deletion strains, locus YMR231W, strain pep5, active compounds read low",0.998
same,normalized growth,"S. cerevisiae deletion strains, locus YMR263W, strain SAP30, active compounds read low",0.926
same,normalized growth,"S. cerevisiae deletion strains, locus YMR307W, strain GAS1, active compounds read low",0.665
same,normalized growth,"S. cerevisiae deletion strains, locus YNL067W, strain RPL9B, active compounds read low",0.95
same,normalized growth,"S. cerevisiae deletion strains, locus YNL071W, strain lat1, active compounds read low",0.819 (active)
same,normalized growth,"S. cerevisiae deletion strains, locus YNL128W, strain TEP1, active compounds read low",0.963
same,normalized growth,"S. cerevisiae deletion strains, locus YNL153C, strain GIM3, active compounds read low",0.991
same,normalized growth,"S. cerevisiae deletion strains, locus YNL209W, strain ssb2, active compounds read low",0.988
same,normalized growth,"S. cerevisiae deletion strains, locus YNL233W, strain BNI4, active compounds read low",0.908
same,normalized growth,"S. cerevisiae deletion strains, locus YNL248C, strain rpa49, active compounds read low",0.98
same,normalized growth,"S. cerevisiae deletion strains, locus YNL250W, strain rad50, active compounds read low",0.956
same,normalized growth,"S. cerevisiae deletion strains, locus YNL271C, strain bni1, active compounds read low",0.937
same,normalized growth,"S. cerevisiae deletion strains, locus YNL298W, strain CLA4, active compounds read low",0.946
same,normalized growth,"S. cerevisiae deletion strains, locus YNL307C, strain MCK1, active compounds read low",0.664 (active)
same,normalized growth,"S. cerevisiae deletion strains, locus YNL322C, strain KRE1 (second series), active compounds read low",0.991
same,normalized growth,"S. cerevisiae deletion strains, locus YNL322C, strain KRE1, active compounds read low",0.965
same,normalized growth,"S. cerevisiae deletion strains, locus YNR049C, strain mso1, active compounds read low",0.985
same,normalized growth,"S. cerevisiae deletion strains, locus YNR052C, strain pop2, active compounds read low",0.933
same,normalized growth,"S. cerevisiae deletion strains, locus YOL006C, strain TOP1, active compounds read low",0.787
same,normalized growth,"S. cerevisiae deletion strains, locus YOL012C, strain htz1",0.865
same,normalized growth,"S. cerevisiae deletion strains, locus YOL147C, strain pex11, active compounds read low",0.923 (active)
same,normalized growth,"S. cerevisiae deletion strains, locus YOR001W, strain rrp6, active compounds read low",1
same,normalized growth,"S. cerevisiae deletion strains, locus YOR061W, strain CKA2, active compounds read low",0.96
same,normalized growth,"S. cerevisiae deletion strains, locus YOR069W, strain VPS5, active compounds read low",0.968
same,normalized growth,"S. cerevisiae deletion strains, locus YOR070C, strain gyp1, active compounds read low",0.982
same,normalized growth,"S. cerevisiae deletion strains, locus YOR080W, strain dia2, active compounds read low",1
same,normalized growth,"S. cerevisiae deletion strains, locus YOR083W, strain WHI5, active compounds read low",0.965
same,normalized growth,"S. cerevisiae deletion strains, locus YOR106W, strain vam3, active compounds read low",0.953
same,normalized growth,"S. cerevisiae deletion strains, locus YOR136W, strain idh2, active compounds read low",0.952
same,normalized growth,"S. cerevisiae deletion strains, locus YOR144C, strain elg1, active compounds read low",0.946
same,normalized growth,"S. cerevisiae deletion strains, locus YOR184W, strain ser1, active compounds read low",0.742 (active)
same,normalized growth,"S. cerevisiae deletion strains, locus YOR265W, strain rbl2, active compounds read low",0.962
same,normalized growth,"S. cerevisiae deletion strains, locus YOR270C, strain vph1, active compounds read low",0.801
same,normalized growth,"S. cerevisiae deletion strains, locus YOR290C, strain snf2, active compounds read low",0.919
same,normalized growth,"S. cerevisiae deletion strains, locus YOR316C, strain cot1, active compounds read low",0.937
same,normalized growth,"S. cerevisiae deletion strains, locus YPL051W, strain arl3, active compounds read low",0.942
same,normalized growth,"S. cerevisiae deletion strains, locus YPL055C, strain LGE1, active compounds read low",0.888
same,normalized growth,"S. cerevisiae deletion strains, locus YPL078C, strain atp4, active compounds read low",0.956
same,normalized growth,"S. cerevisiae deletion strains, locus YPL106C, strain sse1, active compounds read low",0.993
same,normalized growth,"S. cerevisiae deletion strains, locus YPL240C, strain hsp82, active compounds read low",0.969
same,normalized growth,"S. cerevisiae deletion strains, locus YPL241C, strain CIN2, active compounds read low",0.959
same,normalized growth,"S. cerevisiae deletion strains, locus YPR119W, strain clb2, active compounds read low",0.959
same,normalized growth,"S. cerevisiae deletion strains, locus YPR141C, strain kar3, active compounds read low",0.944
same,normalized growth,"S. cerevisiae deletion strains, locus YPR163C, strain tif3, active compounds read low",0.937
same,normalized growth,"S. cerevisiae deletion strains, locus YPR167C, strain met16, active compounds read low",0.942
same,normalized growth,"S. cerevisiae deletion strains, strain wtn01, active compounds read low",0.916
same,normalized growth,"S. cerevisiae strains, strain wild type, active compounds read low",0.928
